# Data as given in PMC7819943, “Rice protein-binding microarrays: a tool to detect cis-acting elements near promoter regions in rice”.
# In all, about 68,000 sequences were measured (“fluorescence intensity (a.u.)”: median about 9,100, highest 2% from about 16,000 on). Only a selection was taken, and the highest values are over-represented in it overall.
# Target: OsWRKY34 (Oryza sativa, UniProt Q0JBA9 1-250)
# Test: protein-binding microarray (RPBM); PBS, 2% BSA, 51.3 ng/ul salmon testes DNA, 50 uM zinc acetate, 200 nM TF, 25 C, 1 h; high values mean tight binding
# Conditions: protein: recombinant; tags: N-terminal polyhistidine and DsRed monomer fusion (pET32a); label: CyDye5-dUTP incorporated in the synthesized complementary strand; 3' TTTTT single-stranded linker to array surface; dsDNA, one strand shown
# Summary of the method: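 Ni–NTA purification followed expression in E. coli BL21-CodonPlus of transcription factors fused N-terminally to a polyhistidine tag and DsRed. At 200 nM in PBS with 2% BSA, salmon testes DNA and 50 µM zinc acetate, the protein was incubated for 1 h at 25 °C with a custom Agilent array that had been primer-extended with Cy5-dUTP and blocked with 2% BSA. After washing, the array was read on an Axon 4000B scanner. The binding signal is per-feature fluorescence intensity in arbitrary units.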
# Sequence of OsWRKY34 (Q0JBA9 entry or part of it): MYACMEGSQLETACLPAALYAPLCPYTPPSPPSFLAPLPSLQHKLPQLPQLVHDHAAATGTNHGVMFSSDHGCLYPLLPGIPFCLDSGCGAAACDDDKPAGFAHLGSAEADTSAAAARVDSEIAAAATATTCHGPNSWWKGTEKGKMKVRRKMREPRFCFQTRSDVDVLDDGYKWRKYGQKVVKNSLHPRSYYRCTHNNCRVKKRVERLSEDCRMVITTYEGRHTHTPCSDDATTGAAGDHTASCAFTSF
row,Sequence,binding signal
1,GCCGAGCCCCATCTTCTGCTGCGACCCCGTAGCGCTCAACCGGAGTCACCTAGTGCAG,9240 fluorescence intensity (a.u.)
2,CTTATACATTGGGTTGAGGGTTTTTTTGGTTGAGTTCGGCCGGAGTCACCTAGTGCAG,9220 fluorescence intensity (a.u.)
3,TTTGTCCTGGGCTTCTTTCGGCCCAATCTCTCTCCCGTCGCGGAGTCACCTAGTGCAG,11100 fluorescence intensity (a.u.)
4,ACACGATATAGTCATTGCAATTATCACGGATCCAGGTCCTCGGAGTCACCTAGTGCAG,8560 fluorescence intensity (a.u.)
5,AATCTGTGGGCAGGGGCGGCGACGTCGGCGGGCGAGGGCTCGGAGTCACCTAGTGCAG,8660 fluorescence intensity (a.u.)
6,CCCCTGTTTCTCGGTTCTTTCGCTCGCCTTCTAGGCCCAACGGAGTCACCTAGTGCAG,11400 fluorescence intensity (a.u.)
7,ACACTCAAACGACACTTCACGCATCTCTCCTGAAATCTTGCGGAGTCACCTAGTGCAG,8780 fluorescence intensity (a.u.)
8,CCTGCTATTGTACCTGCTCTAAGCCAGCTATAACCATATACGGAGTCACCTAGTGCAG,8170 fluorescence intensity (a.u.)
9,CATGGAGGGAGGGAGGGAGGCGGAAGCGGAGGCGTGGGAGCGGAGTCACCTAGTGCAG,9980 fluorescence intensity (a.u.)
10,ATGCCCTGTTACCTGTGTGTGATTTCTTTGTGCTCCATAACGGAGTCACCTAGTGCAG,17600 fluorescence intensity (a.u.)
11,AATTTTTTTTCAGCTGATCGCCACTTTATTCTTTTCATACCGGAGTCACCTAGTGCAG,10200 fluorescence intensity (a.u.)
12,CTTCCCTAAATGTTTGACACCGTTGACTTTTTAAAATATACGGAGTCACCTAGTGCAG,10500 fluorescence intensity (a.u.)
13,TTTTGGGGATAGATTTGCGCTTTTGGTGGGTGGGTTTGGGCGGAGTCACCTAGTGCAG,14200 fluorescence intensity (a.u.)
14,ATATGGCATCTCGGTTTCGTCTTAACAGGGTATTGCACTACGGAGTCACCTAGTGCAG,9900 fluorescence intensity (a.u.)
15,CCGCCATCGCTACCCTCGGTCGTCGCTTGCCCCGACGACCCGGAGTCACCTAGTGCAG,8180 fluorescence intensity (a.u.)
16,CAATTCACGCCACCCGCTCCGCCTCTCGCCGCCTCGACCGCGGAGTCACCTAGTGCAG,11000 fluorescence intensity (a.u.)
17,CATCTTCGTCCTTTAAATTTGTTTTATTTTAAATCCTCTACGGAGTCACCTAGTGCAG,8400 fluorescence intensity (a.u.)
18,TTTATTAGTTTGTGTCCTGGTTTTCTTTTTCAGTTAGATTCGGAGTCACCTAGTGCAG,8430 fluorescence intensity (a.u.)
19,ATATTCCCTCCGTTTTGAAATGTTTGACGCCGTTGACTTTCGGAGTCACCTAGTGCAG,17000 fluorescence intensity (a.u.)
20,AAACACCAGCGCGGCCCTCGCCCTCGCCGTCGCCATTTCCCGGAGTCACCTAGTGCAG,8520 fluorescence intensity (a.u.)
21,AGTTGTGGAGCTGTCTAAACCCATCTCTACTTCTCTACTTCGGAGTCACCTAGTGCAG,8200 fluorescence intensity (a.u.)
22,GGAGCGATGACGTTCTATACCTTCGGCCTTCGTTTGACCGCGGAGTCACCTAGTGCAG,10600 fluorescence intensity (a.u.)
23,TTCTACAGGAGTATCATCATCTTTGTGTTCTGGCTCCTGTCGGAGTCACCTAGTGCAG,9040 fluorescence intensity (a.u.)
24,CGAGGTCGTTTGGTTTTCTTTTCCTTTTTGGTTGTGTGTTCGGAGTCACCTAGTGCAG,9070 fluorescence intensity (a.u.)
25,GAGATAGATGGGCCTGAAATGCGCCGATGGTCAGGCCTGCCGGAGTCACCTAGTGCAG,8190 fluorescence intensity (a.u.)
26,AACCACTCGCTTCCAAACAATCCAAACCTTCCATGCCATTCGGAGTCACCTAGTGCAG,64700 fluorescence intensity (a.u.)
27,GGGTGGAGGAGGTGGGGAGGCCGGCGAGACTCATGTGCGGCGGAGTCACCTAGTGCAG,13100 fluorescence intensity (a.u.)

row,Sequence,binding signal
1,GGCAGATGTGGACGGAGGGAGGGAGGGAGGGAGAGGGGCACGGAGTCACCTAGTGCAG,17100 fluorescence intensity (a.u.)
2,CCCACCTCCACCTCCGCCGGCCGGTACGTTTATCCACTGACGGAGTCACCTAGTGCAG,9030 fluorescence intensity (a.u.)
3,TGGATGATTTTGCCATTTTTTTCATTGCTGGTGCGGTGGTCGGAGTCACCTAGTGCAG,8460 fluorescence intensity (a.u.)
4,GTTTGTCGTAGTAGTTTATTTTTGACACCGGCTTTCAAATCGGAGTCACCTAGTGCAG,9880 fluorescence intensity (a.u.)
5,GGCCTCGTCTCCTACCTCGCCGACCCCGACCCCGACCACGCGGAGTCACCTAGTGCAG,8440 fluorescence intensity (a.u.)
6,CAGTCTGTCTTGGTCTCTTTGTTCAGTCATGGTCTCTCTTCGGAGTCACCTAGTGCAG,19000 fluorescence intensity (a.u.)
7,TCCTGTCCAGTCTCCACTCGCAAACCCTTCTCGCCGCCATCGGAGTCACCTAGTGCAG,10400 fluorescence intensity (a.u.)
8,GGGAGGAGGAGGAGGAGAAGGGCGGCGGGAGGAGGGGCGACGGAGTCACCTAGTGCAG,14000 fluorescence intensity (a.u.)
9,CTTGTTACTAATATACTAGTATTTGAGTGTTACACGTTTTCGGAGTCACCTAGTGCAG,8380 fluorescence intensity (a.u.)
10,GATCGAATCGAATAGAGTACATTCTCTACAGGGGAGGGGACGGAGTCACCTAGTGCAG,9760 fluorescence intensity (a.u.)
11,GGCCCACCGTCGCACTCGCGCCTTCCGCTGCTCCGTTGCCCGGAGTCACCTAGTGCAG,8880 fluorescence intensity (a.u.)
12,ATGTTGACTCGTTTGCCTGTGTTCCTCTTGCTGCTATTCACGGAGTCACCTAGTGCAG,19200 fluorescence intensity (a.u.)
13,GAGGAGGGACTCGGGGCGGGAGGAAGACGGCGAGGAGGGGCGGAGTCACCTAGTGCAG,16500 fluorescence intensity (a.u.)
14,ATGCGGATCTGAGTGGTGGTGGTGGTGGACTGGTGGTTGCCGGAGTCACCTAGTGCAG,11000 fluorescence intensity (a.u.)
15,ACGGTGTATATTTGTGGTGTGGCGGGTGTGGCATTGGATTCGGAGTCACCTAGTGCAG,16700 fluorescence intensity (a.u.)
16,ATCAATCTATTAGAATACTTATTACTGTATCTACTTATGTCGGAGTCACCTAGTGCAG,8690 fluorescence intensity (a.u.)
17,GCTAATAAGTGCTTACATTGTTTTGGATGATCACCAGCAACGGAGTCACCTAGTGCAG,8080 fluorescence intensity (a.u.)
18,TTGCTTTCCTTGGCCTCACGCTTGTTCCATGTTAGTTCGACGGAGTCACCTAGTGCAG,16100 fluorescence intensity (a.u.)
19,GTCCTTAAATATTTGACGTCGTTGACTTTTTTTAAAATATCGGAGTCACCTAGTGCAG,20900 fluorescence intensity (a.u.)
20,ATGCTTGCTTGCCTGCCTTATCTGCGTCTTGAATTGCATCCGGAGTCACCTAGTGCAG,10100 fluorescence intensity (a.u.)
21,TCTCCTGGTTTTGTGTGTTAGCGCTGTCAGTGTGTGGGTGCGGAGTCACCTAGTGCAG,8120 fluorescence intensity (a.u.)
22,ATCCACTTATATATACACACATTTGTAATTTGTATCTATACGGAGTCACCTAGTGCAG,8270 fluorescence intensity (a.u.)
23,TAATACTTTATGCGTGACTTATCTTTTTAAATTTTTTTCACGGAGTCACCTAGTGCAG,8970 fluorescence intensity (a.u.)
24,TAGTATTTTTTTCCTTGGTTTTGTTTCTATCTCCTCTGACCGGAGTCACCTAGTGCAG,9480 fluorescence intensity (a.u.)
25,GGTCTGGTTCTTCTTGATGCGAGGCTAGCTGACGTTTTTTCGGAGTCACCTAGTGCAG,17200 fluorescence intensity (a.u.)
26,CCGCTGTTATTCCCTTTGTTGTTTTTTCTCAAGTAAATTTCGGAGTCACCTAGTGCAG,13200 fluorescence intensity (a.u.)
27,TCATCGCGGGGCGGGGTGTAGCGGGTGCGAAAAGGAGGCGCGGAGTCACCTAGTGCAG,9910 fluorescence intensity (a.u.)
